Test results reported in paper PMC5540273 (PLoS ONE, 2017).

System: BMX
Conditions: concentration: 1 μM, replicates: in singlicate; n = 1
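Further: KINOMEscan kinase panel screen.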

Row | SMILES | %Inh [%]
1 | N#Cc1ccc(Oc2ccc(Nc3ncnc4cc[nH]c34)cc2Cl)cc1 | 13
2 | Cc1cc(N2CCC(NS(=O)(=O)c3ccc(F)cc3)CC2)nc(Nc2cccc(C#N)c2)n1.O=C(O)C(F)(F)F [GSK1653537] | 14
3 | O=C(NCCCN1CCCC1=O)c1cnc(NCc2cc(Cl)ccc2Cl)nc1NC1CCNCC1 | 0
4 | c1ccc(-c2ccc3c(-c4ccnc(Nc5ccc6c(c5)OCCO6)n4)cnn3n2)cc1 [GW818941] | 8
5 | CNc1nccc(-c2c(-c3ccc(F)cc3)ncn2CCCN2CCOCC2)n1 [SB-222516] | 3
6 | C[C@@H]1CCN(C(=O)CO)C[C@@H]1N(C)c1ncnc2[nH]ccc12 | 0
7 | Cn1ccc2ncnc(Oc3ccc(NC(=O)Nc4cccnc4)c(Cl)c3)c21 | 0
8 | O=C(c1ccc(-c2cc(-c3c[nH]nc3-c3ccccn3)ccn2)cc1)N1CCCC1 [GW792479] | 12
9 | O=C(Nc1n[nH]c2nc(-c3ccco3)c(Br)cc12)c1ccc(CN2CCCC2)cc1.O=C(O)[C@H](O)[C@@H](O)C(=O)O [SB-742352] | 8
10 | Nc1n[nH]c2nnc(-c3ccccc3)cc12 [SB-517389] | 0
11 | Oc1ccc2ncnc(Nc3ccc(OCc4ccccc4)cc3)c2c1 [GI262866] | 0
12 | O=C(CCO)NCCn1ccc2ncnc(Nc3ccc(Oc4cccc(C(F)(F)F)c4)c(Cl)c3)c21 | 0
13 | Nc1nc(-c2cccnc2)c(-c2ccnc3ccccc23)s1 [GW684083] | 34
